# Assay results taken from PubChem BioAssay (NCATS).
# Records with an inconclusive call do not appear. Entries that show only a call come without a potency. Unmarked numbers belong to inactive results. Activity calls are given as the source filed them. Calls come from the whole dose curve; as a rule, active = well fitted curve in the direction sought with a large enough effect; inconclusive = small, poorly fitted or top-dose-only effect, or another doubt; inactive = no such curve, though single readings can be large; an effect the other way counts as inactive or inconclusive.
# Key:
# CRL-7250 = normal cell line; test: Cytotoxic Profiling of Annotated Libraries Using Quantitative High-Throughput Screening (AID 1296008); conditions: Five cell lines viability, CellTiter-Glo ATP luminescence, 48-72 h; max response: stronger effect = lower value; note: nearly all actives have a fitted effect of over 60% in size; note: potency is the fitted concentration of half-maximal effect
# Outline: (§1)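 Compounds were pin-transferred onto cells and incubated 48 or 72 hr at 37 degree Celsius, 95% humidity. CellTiter-Glo was added, plates sat 10 min at room temperature, then ATP-coupled luminescence was imaged as the viability read-out.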
# HaCat = test: as above; conditions: Five cell lines viability, CellTiter-Glo ATP luminescence, 48-72 h; max response: stronger effect = lower value
# Outline: as §1
# KB-3-1 = test: as above; conditions: Five cell lines viability, CellTiter-Glo ATP luminescence, 48-72 h; max response: stronger effect = lower value
# Outline: as §1
# NIH3T3 [1] = test: as above; conditions: Five cell lines viability, CellTiter-Glo ATP luminescence, 48-72 h; max response: stronger effect = lower value
# Outline: as §1
# C33A = test: Primary qHTS to identify gynecologic anti-cancer compounds using libraries of approved drugs and bioactive compounds (AID 1345084); conditions: Gynecologic cancer cell panel viability, ATPlite luminescence, 48 h; series mostly up to 57.5 µM; note: nearly all actives have a fitted effect of over 55% in size
# Outline: (§2)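 48 h compound exposure at 37 C, 5% CO2; five-point qHTS. ATPlite luminescence readout of cell ATP.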
# CAOV3 = test: as above; conditions: Gynecologic cancer cell panel viability, ATPlite luminescence, 48 h; series mostly up to 57.5 µM
# Outline: as §2
# CASKI = test: as above; conditions: Gynecologic cancer cell panel viability, ATPlite luminescence, 48 h; series mostly up to 57.5 µM
# Outline: as §2
# Es-2 = test: as above; conditions: Gynecologic cancer cell panel viability, ATPlite luminescence, 48 h; series mostly up to 57.5 µM
# Outline: as §2
# HeLa = test: as above; conditions: Gynecologic cancer cell panel viability, ATPlite luminescence, 48 h; series mostly up to 57.5 µM
# Outline: as §2
# Hek293T = test: as above; conditions: Gynecologic cancer cell panel viability, ATPlite luminescence, 48 h, control line for the selectivity index; series mostly up to 57.5 µM
# Outline: as §2
# JEG-3 = test: as above; conditions: Gynecologic cancer cell panel viability, ATPlite luminescence, 48 h; series mostly up to 57.5 µM
# Outline: as §2
# OV90 = test: as above; conditions: Gynecologic cancer cell panel viability, ATPlite luminescence, 48 h; series mostly up to 57.5 µM
# Outline: as §2
# NIH3T3 [2] = test: qHTS assay to identify novel small-molecules to repurpose for Merkel cell carcinoma treatment (AID 1296009); conditions: MCC and control cell lines, CellTiter-Glo viability, 72 h; series mostly up to 44.8 µM; note: nearly all actives have a fitted effect of over 60% in size
# Outline: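 Cells exposed to NPC (8-point) and MIPE (11-point) compound dilutions for 72 hr at 37 degree celsius; viability read by CellTiter-Glo luminescence, normalized to no-cell and DMSO in-plate controls.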
Structure (SMILES),max response (CRL-7250),max response (HaCat),max response (KB-3-1),max response (NIH3T3 [1]),Potency (C33A),Potency (CAOV3),Potency (CASKI),Potency (Es-2),Potency (HeLa),Potency (Hek293T),Potency (JEG-3),Potency (OV90),outcome (CRL-7250),outcome (NIH3T3 [1]),Potency (NIH3T3 [2]),Potency (KB-3-1),outcome (KB-3-1)
C/C(=C\CO[C@@H]1O[C@H](CO[C@H]2OC[C@](O)(CO)[C@H]2O)[C@@H](O)[C@H](O)[C@H]1O)C(C)(C)O,-3.13%,-2.99%,2.14%,3.25%,inactive,inactive,inactive,inactive,inactive,inactive,inactive,inactive,,,,,
COc1c2c(c(C)c3c1C(=O)OC3)O[C@@]1(C)C[C@@H](OC(C)=O)[C@]34O[C@](OC)(CC[C@]3(C)[C@H]1C2)OC4(C)C,-3.21%,-9.22%,1.98%,4.28%,inactive,inactive,inactive,inactive,inactive,inactive,inactive,inactive,,,,,
COc1ccccc1N1CCN(CC(C(=O)NC(C)(C)C)c2ccccc2)CC1 (stereo unspecified),,-3.82%,7.33%,,,inactive,inactive,inactive,inactive,inactive,inactive,inactive,inactive,inactive,inactive,,
COc1c2c(nc3occc13)C(CC=C(C)C)(OC)C(O)CC2 (stereo unspecified),-11.5%,-1.05%,-4.13%,-1.61%,inactive,inactive,inactive,inactive,inactive,inactive,inactive,inactive,,,,,
O=C(c1ccccn1)N(Cc1cccs1)C1(C(=O)NC2CCCCC2)CCCCC1,-5.83%,-24.4%,7.82%,,inactive,inactive,inactive,inactive,inactive,inactive,inactive,inactive,,inactive,,,
CNCc1cc(-c2ccccc2F)n(S(=O)(=O)c2cccnc2)c1,-3.13%,-5.62%,-0.384%,0.556%,inactive,inactive,inactive,inactive,inactive,inactive,inactive,inactive,,,,,
N#Cc1cccc(C(=O)Nc2cc(-c3ccccc3)nn2-c2ccccc2)c1,1.2%,1.42%,-17%,-3.88%,inactive,inactive,inactive,inactive,inactive,inactive,inactive,inactive,,,,,
c1cc(-c2cnn3cc(-c4ccc(N5CCNCC5)cc4)cnc23)c2cccnc2c1,,0.937%,,-2.87%,inactive,inactive,inactive,inactive,inactive,inactive,inactive,inactive,inactive,,,4.11 µM (active),
COCCN(C(=O)c1cc(OC)c(OC)c(OC)c1)c1nc(-c2ccccc2)cs1,-0.0444%,0.0568%,5.9%,3.38%,inactive,inactive,inactive,inactive,inactive,inactive,inactive,inactive,,,,,
NS(=O)(=O)c1ccc(N2CCN(CC[C@@H]3OCCc4ccccc43)CC2)cc1,-8.79%,-12.7%,-10.3%,-0.981%,inactive,inactive,inactive,inactive,inactive,inactive,inactive,inactive,,,,,
COc1ccc(C2(N(C)C(=O)c3ccc(NC(=O)c4ccco4)cc3)CCOCC2)cc1,-25.1%,-27.5%,-3.65%,-15.7%,inactive,inactive,inactive,inactive,inactive,inactive,inactive,inactive,,,,,
COc1cc(OC)c2c(=O)[nH]c(-c3cc(C)c(OCCO)c(C)c3)nc2c1,-10.3%,1.79%,,-22%,inactive,inactive,inactive,inactive,inactive,inactive,inactive,inactive,,,,,inactive
COc1ccc(C2Oc3c(OC)cc(CCCO)cc3C2COC2OC(CO)C(O)C(O)C2O)cc1OC (stereo unspecified),,1.52%,-12.2%,-1.06%,inactive,inactive,inactive,inactive,inactive,inactive,inactive,inactive,inactive,,,,
CC(=O)OC[C@]12[C@H](OC(C)=O)[C@H](OC(=O)c3ccccc3)[C@@H]3[C@@H](OC(C)=O)[C@]1(OC3(C)C)[C@H](C)C[C@H](OC(C)=O)[C@@H]2OC(=O)c1ccccc1,,-0.678%,4.67%,3.09%,inactive,inactive,inactive,inactive,inactive,inactive,inactive,inactive,inactive,,,,
C[C@@H]1CC[C@]2(C(=O)O)CC[C@]3(C)C(=CCC4[C@@]5(C)CC[C@H](O)[C@](C)(C(=O)O)C5CC[C@]43C)C2[C@]1(C)O (stereo partly specified),-2.08%,4.55%,0.684%,-24.1%,inactive,inactive,inactive,inactive,inactive,inactive,inactive,inactive,,,,,
CC(C)n1c(=O)c(C(=O)NC2CC3CCC(C2)N3C[C@@H](O)CN(C)S(C)(=O)=O)cc2ccccc21 (stereo partly specified),-15.6%,-16.2%,-11.4%,-22.5%,inactive,inactive,inactive,inactive,inactive,inactive,inactive,inactive,,,,,
CC(C)C(C)C(O)C1CC23CC(=O)C4(O)C(=C2CCC3C1C)C=CC1(O)CC(O)CCC14C (stereo unspecified),-22.9%,2.09%,5.36%,-0.33%,inactive,inactive,inactive,inactive,inactive,inactive,inactive,inactive,,,,,
CC(C)/C=C1\NC(=O)C(C(C)C)n2c1nc1ccccc1c2=O (stereo unspecified),2.92%,-9.75%,-2.24%,-0.19%,inactive,inactive,inactive,inactive,inactive,inactive,inactive,inactive,,,,,
